Laboratory results as given in the supplement of paper PMC13380429.

Test system: Vero E6 infected with SARS-CoV-2
Experiment: inhibition of SARS-CoV-2 cytopathic effect; higher = more antiviral protection, active = above 15
Conditions: 48 h

Measured: inhibition of SARS-CoV-2 cytopathic effect

OC1=c2ccccc2=C(NC2CCCCC2)/C1=C\c1ccccc1
inactive: 1 nM 0.53% | 8.33 nM 0.22% | 100 nM 0.42% | 833.33 nM 13.8%
active: 10000 nM 45.5%

CC(=O)O[C@H]1CC[C@@]2(C)C(=CC[C@@H]3[C@@H]2CC[C@]2(C)C(=O)CC[C@@H]32)C1 [prasterone-acetate]
inactive: 1 nM -0.78% | 8.33 nM 2.86% | 100 nM 3.18% | 833.33 nM 4.82% | 10000 nM -2.88%

CC(C)=CCC[C@](C)(O)[C@@H]1CC=C(C)CC1 [levomenol]
inactive: 1 nM 0.81% | 8.33 nM 4.97% | 100 nM 5.57% | 833.33 nM 3.97% | 10000 nM 0.76%

C[C@H](Cc1ccc(OCC(=O)O)cc1)NC[C@H](O)c1cccc(Cl)c1
inactive: 1 nM -1% | 8.33 nM 0.79% | 100 nM 2.24% | 833.33 nM 0.59% | 10000 nM 0.72%

CC[C@H]1[C@@H](O)[C@@H]2[C@H](CC[C@]3(C)[C@@H]([C@H](C)CCOS(=O)(=O)O)CC[C@@H]23)[C@@]2(C)CC[C@@H](O)C[C@@H]12
inactive: 1 nM 0.86% | 8.33 nM 1.92% | 100 nM -0.03% | 833.33 nM 1.94% | 10000 nM 1.9%

CC(C)NC(=O)N1CC[C@H](NC2=Nc3cc(F)ccc3N(CC(F)F)c3ccc(Cl)cc32)C1
inactive: 1 nM 2.37% | 8.33 nM 0.15% | 100 nM 3.33% | 833.33 nM 8.12% | 10000 nM -0.57%

O=C(c1ccc(F)cc1)C1CCN(CCn2c(=O)[nH]c3ccccc3c2=O)CC1 [ketanserin]
inactive: 1 nM 1.58% | 8.33 nM -0.51% | 100 nM -0.25% | 833.33 nM 2% | 10000 nM -1.33%

COc1ccc(-c2cc(=O)c3c(O)cc(O[C@@H]4O[C@H](CO[C@@H]5O[C@@H](C)[C@H](O)[C@@H](O)[C@H]5O)[C@@H](O)[C@H](O)[C@H]4O)cc3o2)cc1O [diosmin]
inactive: 1 nM 3.94% | 8.33 nM -0.11% | 100 nM -2.26% | 833.33 nM 4.64% | 10000 nM -2.85%

CC1(COc2ccc3c(c2)ncn3-c2ccc3cccc(N4CCC(N)CC4)c3n2)COC1 [crenolanib]
inactive: 1 nM -0.58% | 8.33 nM 1.15% | 100 nM 2.74% | 833.33 nM 2.21% | 10000 nM 0.74%

O=C(Cn1ccnc1[N+](=O)[O-])NCc1ccccc1 [benznidazole]
inactive: 1 nM -0.15% | 8.33 nM -0.69% | 100 nM -2.08% | 833.33 nM -0.42% | 10000 nM 0.58%

Cc1cc(Nc2cc(N3CCN(C)CC3)nc(Sc3ccc(NC(=O)C4CC4)cc3)n2)n[nH]1 [tozasertib]
inactive: 1 nM -0.96% | 8.33 nM -0.86% | 100 nM -0.22% | 833.33 nM 0.2% | 10000 nM -4.18%

CSc1ccc(C(=O)/C=C/c2cc(C)c(OC(C)(C)C(=O)O)c(C)c2)cc1 [elafibranor]
inactive: 1 nM -1.98% | 8.33 nM 1.58% | 100 nM -1.18% | 833.33 nM 2.15% | 10000 nM 3.31%

CCO[C@H]1O[C@@H]2O[C@@]3(C)CC[C@H]4[C@H](C)CC[C@@H]([C@H]1C)[C@@]24OO3 [artemotil]
inactive: 1 nM -0.58% | 8.33 nM -2.88% | 100 nM 1.56% | 833.33 nM 0.29% | 10000 nM 1.11%

Oc1c(Cl)cc(Cl)cc1Sc1cc(Cl)cc(Cl)c1O [bithionol]
inactive: 1 nM 0.29% | 8.33 nM 0.59% | 100 nM -0.92% | 833.33 nM -0.55% | 10000 nM 2.32%

Cc1c(C(=O)NCCCO)cnn1-c1nc(-c2cccc(C(F)(F)F)c2)cs1
inactive: 1 nM 2.55% | 8.33 nM 3.83% | 100 nM 3.4% | 833.33 nM 5.36% | 10000 nM -0.86%

CCOC(=O)CCNc1cc(N2CCc3ccccc3CC2)nc(-c2ccccn2)n1
inactive: 1 nM -5.53% | 8.33 nM 0.27% | 100 nM 1.52% | 833.33 nM 1.83% | 10000 nM -0.53%

CCc1ccc(/C=C2/SC(=S)NC2=O)cc1
inactive: 1 nM -2.34% | 8.33 nM -6.5% | 100 nM -4.03% | 833.33 nM 3.21% | 10000 nM 1.11%

O=CN1CCC(C(=O)NCCN2CCC(=C3c4ccccc4C=Cc4ccccc43)CC2)CC1
inactive: 1 nM 1.02% | 8.33 nM 0.48% | 100 nM 0.42% | 833.33 nM -2.21% | 10000 nM 1.23%

C[C@H]1CCC/C=C/[C@@H]2C[C@H](O)C[C@H]2[C@H](O)/C=C/C(=O)O1 [brefeldin-A]
active: 100 nM 47.2%
inactive: 1 nM 0.16% | 8.33 nM 2.51% | 833.33 nM -3.55% | 10000 nM -4.89%

C[C@]12C[C@H](O)[C@H]3[C@@H](CCC4=CC(=O)CC[C@@]43C)[C@@H]1CC[C@@H]2C(=O)CO [corticosterone]
inactive: 1 nM -1.19% | 8.33 nM -0.88% | 100 nM 0.56% | 833.33 nM -0.38% | 10000 nM 0.43%

Cn1cccc1/C=C1\C(=O)NC(=O)c2ccccc21
inactive: 1 nM 2.55% | 8.33 nM -0.08% | 100 nM -1.24% | 833.33 nM -2.42% | 10000 nM 5%

CC[N+](C)(CC)CCOC(=O)C1c2ccccc2Oc2ccccc21 [methantheline]
inactive: 1 nM 7.35% | 8.33 nM 3.87% | 100 nM 1.9% | 833.33 nM -0.21% | 10000 nM 3.41%

Cn1ncc(Cl)c1-c1cc(C(=O)N[C@H](CN)Cc2cccc(F)c2)sc1Cl
inactive: 1 nM 0.2% | 8.33 nM -1.05% | 100 nM -0.95% | 833.33 nM -0.24% | 10000 nM -2.44%

CCN(CC)CCNC(=O)c1c(C)[nH]c(/C=C2\C(=O)Nc3ccc(F)cc32)c1C [sunitinib]
active: 10000 nM 30.3%
inactive: 1 nM 0.55% | 8.33 nM -1.31% | 100 nM 2.08% | 833.33 nM -2.15%

CC(=O)C(=Cc1cc(O)c(O)c([N+](=O)[O-])c1)C(C)=O [nitecapone]
inactive: 1 nM -1.48% | 8.33 nM 2.97% | 100 nM 1.47% | 833.33 nM -1.89% | 10000 nM -6.91%

COc1ccc2c(c1)[C@]13CCCC[C@@H]1[C@H](C2)N(C)CC3 [dextromethorphan]
inactive: 1 nM 0.17% | 8.33 nM -0.37% | 100 nM 0.6% | 833.33 nM 0.81% | 10000 nM -0.1%

Cc1cc(Oc2ccc3nc(COc4ccc(CC5SC(=O)NC5=O)cc4)n(C)c3c2)cc(C)c1N (stereo not given) [efatutazone]
inactive: 1 nM -0.56% | 8.33 nM 2.28% | 100 nM 0.7% | 833.33 nM 0.08% | 10000 nM -0.83%

C[C@]12CC[C@H](O)C[C@H]1CC[C@@H]1[C@@H]2CC[C@]2(C)[C@@](O)(c3ccoc3)CC[C@]12O [rostafuroxine]
inactive: 1 nM 3.43% | 8.33 nM -0.48% | 100 nM 1.69% | 833.33 nM -1.79% | 10000 nM -1.77%

O=C(O)C(=O)c1cn(Cc2ccccc2)c2ccc(-c3ccc(OC(F)(F)F)cc3)cc12 [tiplaxtinin]
inactive: 1 nM 2.16% | 8.33 nM 2.56% | 100 nM 3.44% | 833.33 nM 2.13% | 10000 nM 4.09%

N#Cc1cn([C@@H]2O[C@H](CO)[C@@H](O)[C@H]2O)c2ncnc(N)c12 [toyocamycin]
inactive: 1 nM 0.31% | 8.33 nM 2.87% | 100 nM 4.68% | 833.33 nM -0.02% | 10000 nM -0.24%

O=C1CCc2ccc(OCCCCN3CCN(c4cccc(Cl)c4Cl)CC3)cc2N1 [aripiprazole]
inactive: 1 nM 5.18% | 8.33 nM -2.79% | 100 nM 1.15% | 833.33 nM -1.05% | 10000 nM -5.25%

O=C1CCCCCCCCCCCCCCO1 [oxacyclohexadecan-2-one]
inactive: 1 nM -0.21% | 8.33 nM 0.27% | 100 nM 0.06% | 833.33 nM 1.81% | 10000 nM -1.21%

O=C(C(c1ccccc1)c1ccccc1)N1CCN(CC(O)COc2cccc3ncccc23)CC1 (stereo not given) [dofequidar]
inactive: 1 nM -0.98% | 8.33 nM 4.84% | 100 nM -1.1% | 833.33 nM -0.87% | 10000 nM 1.44%

Clc1ccc2c(N3CCN(CCCN4CCN(c5ccnc6cc(Cl)ccc56)CC4)CC3)ccnc2c1 [piperaquine-phosphate]
inactive: 1 nM -0.04% | 8.33 nM 1.25% | 100 nM -0.14% | 833.33 nM -1.37% | 10000 nM -2.6%

C=CC(=O)Nc1cccc(C)c1Nc1ncc2cc(-c3c(Cl)c(OC)cc(OC)c3Cl)ccc2n1
inactive: 1 nM -1.66% | 8.33 nM -0.88% | 100 nM -0.76% | 833.33 nM 0.98% | 10000 nM 3.67%

Cc1ccc2c(c1)c1c(n2CCc2ccc(C)nc2)CCN(C)C1 [latrepirdine]
inactive: 1 nM 1.25% | 8.33 nM -0.5% | 100 nM -0.92% | 833.33 nM 0.73% | 10000 nM 0.87%

Nc1nc(N)nc(-c2cc(Cl)ccc2Cl)n1 [irsogladine]
inactive: 1 nM 2.68% | 8.33 nM 1.38% | 100 nM 0.04% | 833.33 nM 1.79% | 10000 nM -0.24%

C#C[C@]1(OC(=O)CCCCCC)CC[C@H]2[C@@H]3CCC4=CC(=O)CC[C@@H]4[C@H]3CC[C@@]21C [norethisterone-enanthate]
inactive: 1 nM 2.31% | 8.33 nM 0.16% | 100 nM 0.91% | 833.33 nM -1.87% | 10000 nM -1.58%
